# Test results reported in the supplement of paper PMC11417369.
# ± gives the standard deviation of the averaged measurements. The full ranking holds about 25,000 sequences; the median of “ln(normalized median fluorescence intensity)” is about 10, and the highest 2% start at about 12. This excerpt belongs to a sample that is enriched for the highest values.
# System: PfAP2-G AP2 domain (GST-tagged)
# Test: gcPBM binding intensity (ln(normalized median fluorescence intensity)); higher = stronger DNA binding
# Procedure, shortened: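 Using an Agilent 4 × 180k array, primer-extended double-stranded 36-bp intergenic genomic probes and negative controls were exposed for 1 h to GST-fused P. falciparum DNA-binding domains expressed in E. coli. Binding was carried out in 1× PBS with 1% milk, 0.2 mg/ml BSA, 0.5% salmon testes DNA and 0.03% Triton X-100, and protein was detected with Alexa488 anti-GST antibody and a 488 nm scan. Binding intensity is the highest Masliner-normalised natural-log median intensity across replicate spots of either probe orientation.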
row,Sequence,gcPBM binding intensity (ln)
1,ATTATATATACATATACACACATACGTACATACATA [CACACA_site9194],11.5 ± 0.93
2,GTATATGAATGTTCATGTACATAATAAAATATATAA [XGTACX_site250],11 ± 0.56
3,AAATAAAAAAGTAGTACACACTTCACGATATTTTTT [CACACA_site6015],11.6 ± 1
4,ATTTTTTTACTGCAACCATATTTTTCCCTTTTATTC [CACACA_negctrl_site1282],10.12 ± 0.085
5,GAGTTAATATTTAAAAGTACAAGATGAATGTAAAAA [XGTACX_site5810],11.3 ± 0.78
6,GGTATATAAAAATATTGTACTTAAAAAAATATGTAT [XGTACX_site6253],11.4 ± 0.99
7,TTTTTGTATTCTACCTTAACAATCTTAAAGATTTTT [CACACA_negctrl_site1157],9.97 ± 0.11
8,TGTACAAATATGTACACACACACATATTTATTTATA [CACACA_site6419],11.5 ± 0.95
9,TAAATAATATAATTATGTACGTATTTCTTTATTTTA [XGTACX_site8410],11.4 ± 0.83
10,TATATTTATACAATATGTACATATTATATATATATA [XGTACX_site3098],11 ± 0.59
11,ATGAATATATATATTTGTACATATGTATATATATAT [XGTACX_site7527],10.9 ± 0.54
12,AAGGAAATATAATATACACACATAAGTGTACTTCTA [CACACA_site6079],11.7 ± 1.1
13,CACTTTTTTTAAATGTGTACGTATATGAAAATATCA [XGTACX_site4854],11.7 ± 1
14,CTATACATATTATATAGTACTTTATTATTATGACTA [XGTACX_site1382],10.8 ± 0.45
15,AAAAAAAATTAAATAAATAAATATACACATATATAT [GTGCAC_negctrl_site394],9.47 ± 0.26
16,ATATAATATTTATATGTACACACCTTAATCCTTAAA [CACACA_site3555],11.3 ± 0.81
17,TAAAAATAAAGAAAATGTACATAAATAATAATACAT [XGTACX_site2278],11.2 ± 0.69
18,TTTCTTACAACAACAACAAAAAAAAATAAATAAAAT [GTGCAC_negctrl_site711],9.91 ± 0.16
19,TGTTTTGTTTTTTGGGGTACATGTTTTGTATTATAT [XGTACX_site7997],11.6 ± 0.78
20,CTTTTGCCCAAAAAGGTACACACCACAAAGTACATA [CACACA_site8169],11.9 ± 1.2
21,CATTTAAAATTTGTTTGTACATATATATATATATAT [XGTACX_site6729],11 ± 0.66
22,TTTTGTTACGGCAAGGAAGTTAAGCATAAATGAATG [GTGCAC_negctrl_site173],10.1 ± 0.16
23,TATAAAAATATATTTACACACTATAAATATCGAAAG [CACACA_site6896],9.96 ± 0.18

row,Sequence,gcPBM binding intensity (ln)
1,ACCAAATTATCAAATGGTACACATAAAATAATAAAA [XGTACX_site865],11.3 ± 0.74
2,AAACATGATTATTATAGTACAATTATAATTATTATA [XGTACX_site2590],10.8 ± 0.59
3,AATAAAATAATAGGCACACATATATATATATATTAT [CACACA_site273],10.1 ± 0.26
4,AAGGTATAGAAACACACACACGTGAATATAGTTTAA [CACACA_site5109],10.01 ± 0.028
5,AATAGGGTCATTCAAAAAAAAAAAAAATAATAATAC [CACACA_negctrl_site644],10.1 ± 0.29
6,TCTTGAAAAAGAATCAATCGGTCGACAAAAAAAAAA [CACACA_negctrl_site1099],10.4 ± 0.24
7,TTTTTTTTTCCCGTAAATATTGAGACAACCATAATG [CACACA_negctrl_site41],10.6 ± 0.54
8,TATTTCAAATGTTATGTGCACATATTAATCCTACTT [GTGCAC_site9738],10.5 ± 0.28
9,AAAAAAAAAAAAAGTACACACATACATATAAATATA [CACACA_site8533],11.5 ± 0.86
10,ATTCCAAAAAAATCAAGTACTAATTTATTATATTAC [XGTACX_site3920],10.9 ± 0.49
11,ATATAAGATTTAAGAAGTACAATTATACAGTAGATC [XGTACX_site7501],11.4 ± 0.88
12,TAAGTTATATGTACTACACACGTACACAAAATAAGA [CACACA_site9237],11.8 ± 1
13,GTATATATATTTGTACGTACATATTGTTGTAAACAC [XGTACX_site8833],11.7 ± 0.71
14,TACATAAACATTTATACACACATTATATATACATAT [CACACA_site8028],10.12 ± 0.064
15,TGTGAAATAAAATTTGTACACACATATATATATATA [CACACA_site8093],11.1 ± 0.73
16,AATAATTCTTAAAGGTGTACAATATGTATATAAGAA [XGTACX_site595],11.7 ± 0.6
17,AATTTACAAAAAAGAAAAAAAAAAAAAAAGATACTT [CACACA_negctrl_site1434],9.65 ± 0.071
18,AAATGGAAAAGGTGTACACAAAAAAAAGGGAAAAGC [CACACA_site5331],11.7 ± 1.2
19,AGGAAAAAAAAAATGACACACATATTTGAATTAAAA [CACACA_site1352],9.965 ± 0.007
20,TATATATATATATGTTGTACTTTTAATTTAAATGTA [XGTACX_site4239],11.6 ± 0.94
21,AATTCTTTTTTCAACACACACACACCCGAAAATATA [CACACA_site3111],10.3 ± 0.28
22,AATAAATATATATTCACACACAAACATATATATATA [CACACA_site4023],10.1 ± 0.45
